This passage reports max response results from PubChem BioAssay (NCATS).

Results filed as inconclusive are left out. Numbered stars: 1 amine (or outer) side, 2 acyl side, 3 side chain; on linkers, the order of the positions; unused ones are H or OH. Bridge positions count the residues as written; N and C are the ends. Square brackets hold non-standard residues; d marks the D form. Peptide text beside a SMILES is read from it. * marks the point of attachment. ξ: configuration not given here. ΔAla(E,3-NHCONH2) = NC(=O)N/C=C(/N)C(=O)O; X1 = NC1=NCCC(C(N[*:1])C(=O)[*:2])N1; ξβ3hOrn = NCCCC(N)CC(=O)*; Dap = NC[CH](N)C(=O)O

The first assay can be described thus: qHTS Assay for Lipid Storage Modulators (AID 1519). To be noted: Drosophila S3 cells, BODIPY lipid droplet/cell ratio, laser cytometry; measured here: cell count channel max response; cells loaded with oleic acid. A digest of the protocol:
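Cells seeded at 5,000 per well were treated with compounds over a concentration series and loaded with oleic acid (400 uM, as added). Lipid droplet fluorescence (488 nm excitation, 500-530 nm channel) was read by laser-scanning cytometry and normalized to 20 uM Triacsin C.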
For orientation: Quantitative high-throughput screening tests each substance at several concentrations.
On to `CC1CC[C@@]2(OC1)OC1CC3C4CC[C@H]5CC(O)CC[C@@]5(C)C4CC[C@]3(C)C1C2C` (stereo not given in full), for which the max response came to 27.2%.

As for `CC(=O)OCC(=O)[C@@]1(O)CCC2C3CCC4=CC(=O)CC[C@@]4(C)[C@]3(F)C(O)C[C@]21C` (stereo not given in full), the max response was found to be 21.1%.

As for `CC(CCC(=O)O)C1CCC2C3CC(O)[C@@H]4CC(O)CC[C@]4(C)C3CC[C@@]12C` (stereo not given in full), the max response came to 12.9%.

For `CC1CCC(C(C)(C)O)CC2=C1CCC2C` (stereo not given), the max response is 9.89%.

Turning to `NCCC(O)C(=O)NC1C[C@@H](N)[C@H](O[C@@H]2OC(CN)C(O)C(O)C2O)C(O)[C@H]1O[C@H]1OC(CO)C(O)C(N)C1O` (stereo not given in full), the max response was 23.7%.

For `CC(C)CC(NC(=O)CN)C(=O)NC(Cc1ccccc1)C(=O)O` (stereo not drawn) (H-Gly-Leu-Phe-OH; configuration not given here), the max response was determined as 3.97%.

As for `CC(=O)OC1CCC2(C)C(=CC=C3C2CCC2(C)C3CCC2C(C)/C=C/C(C)C(C)C)C1(C)C` (stereo not given), the max response stood at 12.2%.

`COc1cc2c3cc1Oc1cc(ccc1O)CC1c4c(cc(OC)c(O)c4Oc4ccc(cc4)CC3N(C)CC2)CC[N+]1(C)C` (stereo not given): the max response was -2.85%.

With `CCOC(=O)c1c(C)cc(O)c(C)c1O`, the max response came out at 15.9%.

Turning to `CC1(C)OC2C(CO)OC(n3cnc4c(=O)[nH]c(N)nc43)C2O1` (stereo not given), the max response was found to be 24%.

On to `COc1ccc(-c2cc(=O)c3c(O)c(OC)c(OC)c(OC)c3o2)cc1`, for which the max response was determined as 14.3%.

With `NCCCC(N)CC(=O)NCC1NC(=O)C(CO)NC(=O)C(N)CNC(=O)C(C2CCN=C(N)N2)NC(=O)/C(=C\NC(N)=O)NC1=O` (stereo not drawn) (H-[Dap]S[Dap](ξβ3hOrn)[ΔAla(E,3-NHCONH2)][X1]; lactam 1-C; configuration not given here), the max response amounted to 15.4%.

Take `COc1ccc(/C=C/c2cc(O)cc(O[C@H]3OC(CO)C(O)C(O)C3O)c2)cc1` (stereo not given in full): the max response was 12.8%.

Consider `CC(=O)OCC(=O)[C@]1(O)C(OC(C)=O)CC2C3CCC4=CC(=O)C=C[C@@]4(C)[C@]3(F)C(O)C[C@]21C` (stereo not given in full), for which the max response came out at 7.55%.

On to `COc1ccc(C2OC3C(CO)OC(n4cnc5c(=O)[nH]c(N)nc54)C3O2)cc1` (stereo not given), for which the max response came to 11.1%.

Take `C[C@@]12CCC(O)C[C@H]1CCc1ccccc12` (stereo not given in full): the max response turned out to be 0.578%.

Take `CCOc1ccc(C(=O)c2ccc(OC)c(O)c2O)cc1`: the max response stood at 6.67%.

Turning to `CC(=O)NC(CC(=O)O)C(=O)NC(CCC(=O)O)C(=O)O` (stereo not drawn) (Ac-Asp-Glu-OH; configuration not given here), the max response is 12.9%.

As for `CC1CCC(C(C)C)[C@H](OC(=O)c2ccccc2)C1` (stereo not given in full), the max response turned out to be 10.9%.

As for `CC(C(=O)O)C1CCC2C3CC=C4CC(O)CC[C@@]4(C)C3CC[C@]12C` (stereo not given in full), the max response was determined as 6.91%.

For `CC1(C)OC2C[C@](O)(C(N)=O)C[C@H](O)[C@H]2O1` (stereo not given in full), the max response was 15.6%.

As for `OCC1OC(n2cnc3c(NCc4ccco4)ncnc32)C(O)C1O` (stereo not given), the max response was -4.44%.

As to `[N-]=[N+]=NCC1OC(n2cnc3c(=O)[nH]c(N)nc32)C(O)C1O` (stereo not given), the max response came to 12.7%.

For `COc1ccc(-c2cc(=O)c3c(O)cc(O[C@@H]4OC(COC5OC(C)C(O)C(O)[C@@H]5O)C(O)C(O)C4O)cc3o2)cc1` (stereo not given in full), the max response is -4.97%.

For `CC(=O)C1CCC2C3CC=C4CC(O)CC[C@@]4(C)C3CC[C@]12C` (stereo not given in full), the max response came to 11.3%.

With `CC1CC[C@@]2(OC1)OC1CC3C4CC=C5CC(O)CC[C@@]5(C)C4CC[C@]3(C)C1C2C` (stereo not given in full), the max response turned out to be 10.1%.

For the molecule `CC1CCC(C(C)C)[C@H](O)C1` (stereo not given in full), the max response is -2.41%.

For the molecule `CC(=O)OCC(=O)C1CCC2C3CC=C4CC(O)CC[C@@]4(C)C3CC[C@]12C` (stereo not given in full), the max response came to 22.6%.

Regarding `CCC1OC(=O)C(C)[C@@H](O[C@H]2C[C@@](C)(OC)C(O)C(C)O2)C(C)[C@@H](O[C@@H]2OC(C)CC(N(C)C)C2O)[C@](C)(O)CC(C)/C(=N\OCOCCOC)[C@H](C)C(O)[C@]1(C)O` (stereo not given in full), the max response is 27.8%.

As for `C/C=C1\C2C=C(C)C[C@@]1(N)c1ccc(=O)[nH]c1C2`, the max response came to 9.87%.

As to `CC(C)(O)CCC(O)[C@@](C)(O)C1CC[C@]2(O)C3=CC(=O)C4CC(O)C(O)C[C@]4(C)C3CC[C@]12C` (stereo not given in full), the max response is -2.83%.

For the molecule `C=C(C)C1CC=C(CO)CC1` (stereo not given), the max response was -1.53%.

In the case of `CC1CCC2(OC1)OC1CC3C4CC[C@@H]5CC(O)CC[C@@]5(C)C4CC(=O)[C@]3(C)C1C2C` (stereo not given in full), the max response is 0.354%.

For `CC(=O)NC1C(O)C[C@@](O)(C(=O)O)OC1[C@@H](O)C(O)CO` (stereo not given in full), the max response is 13.3%.

Take `O=C(Cc1ccccc1)NO`: the max response amounted to 2.32%.

For `CCC(C(N)=O)c1ccccc1` (stereo not given), the max response amounted to 9.46%.

As to `CC1=C2C(O)C(=O)OC3CC4C(C)(C)C(=O)C=C[C@]4(C)C(CC1)[C@@]23C` (stereo not given in full), the max response was found to be 17.8%.

On to `O=C(O)c1cc2cc(Cl)ccc2[nH]1`, for which the max response was 19.5%.

For the molecule `CC(C)CC(N)C(=O)NC(C)C(=O)O` (stereo not given), the max response is 18.5%.

For `NCC1CCCCC1CC(=O)O` (stereo not given), the max response amounted to 16.7%.

The same assay, now with this note: Drosophila S3 cells, BODIPY lipid droplet/cell ratio, laser cytometry; measured here: lipid channel max response; cells loaded with oleic acid.
As for `CC1CC[C@@]2(OC1)OC1CC3C4CC[C@H]5CC(O)CC[C@@]5(C)C4CC[C@]3(C)C1C2C` (stereo not given in full), the max response came out at 29.7%.

In the case of `CC(=O)OCC(=O)[C@@]1(O)CCC2C3CCC4=CC(=O)CC[C@@]4(C)[C@]3(F)C(O)C[C@]21C` (stereo not given in full), the max response amounted to 29.1%.

For `CC(CCC(=O)O)C1CCC2C3CC(O)[C@@H]4CC(O)CC[C@]4(C)C3CC[C@@]12C` (stereo not given in full), the max response amounted to 20.4%.

As to `CC1CCC(C(C)(C)O)CC2=C1CCC2C` (stereo not given), the max response is 15.9%.

Consider `NCCC(O)C(=O)NC1C[C@@H](N)[C@H](O[C@@H]2OC(CN)C(O)C(O)C2O)C(O)[C@H]1O[C@H]1OC(CO)C(O)C(N)C1O` (stereo not given in full), for which the max response is 35.1%.

Consider `CC(C)CC(NC(=O)CN)C(=O)NC(Cc1ccccc1)C(=O)O` (stereo not drawn) (H-Gly-Leu-Phe-OH; configuration not given here), for which the max response amounted to 11.6%.

As to `CC(=O)OC1CCC2(C)C(=CC=C3C2CCC2(C)C3CCC2C(C)/C=C/C(C)C(C)C)C1(C)C` (stereo not given), the max response amounted to 14.9%.

Consider `COc1cc2c3cc1Oc1cc(ccc1O)CC1c4c(cc(OC)c(O)c4Oc4ccc(cc4)CC3N(C)CC2)CC[N+]1(C)C` (stereo not given), for which the max response came out at 6.31%.

As for `CCOC(=O)c1c(C)cc(O)c(C)c1O`, the max response stood at 23.2%.

As to `CC1(C)OC2C(CO)OC(n3cnc4c(=O)[nH]c(N)nc43)C2O1` (stereo not given), the max response is 28%.

For the molecule `COc1ccc(-c2cc(=O)c3c(O)c(OC)c(OC)c(OC)c3o2)cc1`, the max response is 20.3%.

With `NCCCC(N)CC(=O)NCC1NC(=O)C(CO)NC(=O)C(N)CNC(=O)C(C2CCN=C(N)N2)NC(=O)/C(=C\NC(N)=O)NC1=O` (stereo not drawn) (H-[Dap]S[Dap](ξβ3hOrn)[ΔAla(E,3-NHCONH2)][X1]; lactam 1-C; configuration not given here), the max response is 21.2%.

Turning to `COc1ccc(/C=C/c2cc(O)cc(O[C@H]3OC(CO)C(O)C(O)C3O)c2)cc1` (stereo not given in full), the max response stood at 23%.

For `CC(=O)OCC(=O)[C@]1(O)C(OC(C)=O)CC2C3CCC4=CC(=O)C=C[C@@]4(C)[C@]3(F)C(O)C[C@]21C` (stereo not given in full), the max response was found to be 12.5%.

In the case of `COc1ccc(C2OC3C(CO)OC(n4cnc5c(=O)[nH]c(N)nc54)C3O2)cc1` (stereo not given), the max response stood at 13.1%.

As for `C[C@@]12CCC(O)C[C@H]1CCc1ccccc12` (stereo not given in full), the max response worked out at 6.01%.

`CCOc1ccc(C(=O)c2ccc(OC)c(O)c2O)cc1`: the max response turned out to be 16.2%.

In the case of `CC(=O)NC(CC(=O)O)C(=O)NC(CCC(=O)O)C(=O)O` (stereo not drawn) (Ac-Asp-Glu-OH; configuration not given here), the max response was found to be 18.5%.

Consider `CC1CCC(C(C)C)[C@H](OC(=O)c2ccccc2)C1` (stereo not given in full), for which the max response was determined as 15.1%.

`CC(C(=O)O)C1CCC2C3CC=C4CC(O)CC[C@@]4(C)C3CC[C@]12C` (stereo not given in full): the max response turned out to be 12.2%.

As to `CC1(C)OC2C[C@](O)(C(N)=O)C[C@H](O)[C@H]2O1` (stereo not given in full), the max response came out at 23.7%.

In the case of `OCC1OC(n2cnc3c(NCc4ccco4)ncnc32)C(O)C1O` (stereo not given), the max response is -3.92%.

With `[N-]=[N+]=NCC1OC(n2cnc3c(=O)[nH]c(N)nc32)C(O)C1O` (stereo not given), the max response worked out at 19.1%.

With `COc1ccc(-c2cc(=O)c3c(O)cc(O[C@@H]4OC(COC5OC(C)C(O)C(O)[C@@H]5O)C(O)C(O)C4O)cc3o2)cc1` (stereo not given in full), the max response was 1.77%.

Turning to `CC(=O)C1CCC2C3CC=C4CC(O)CC[C@@]4(C)C3CC[C@]12C` (stereo not given in full), the max response amounted to 18.4%.

Regarding `CC1CC[C@@]2(OC1)OC1CC3C4CC=C5CC(O)CC[C@@]5(C)C4CC[C@]3(C)C1C2C` (stereo not given in full), the max response was determined as 19%.

`CC1CCC(C(C)C)[C@H](O)C1` (stereo not given in full): the max response was -1.46%.

For `CC(=O)OCC(=O)C1CCC2C3CC=C4CC(O)CC[C@@]4(C)C3CC[C@]12C` (stereo not given in full), the max response was 38.3%.

As for `CCC1OC(=O)C(C)[C@@H](O[C@H]2C[C@@](C)(OC)C(O)C(C)O2)C(C)[C@@H](O[C@@H]2OC(C)CC(N(C)C)C2O)[C@](C)(O)CC(C)/C(=N\OCOCCOC)[C@H](C)C(O)[C@]1(C)O` (stereo not given in full), the max response was determined as 41%.

As to `C/C=C1\C2C=C(C)C[C@@]1(N)c1ccc(=O)[nH]c1C2`, the max response is 26.4%.

`CC(C)(O)CCC(O)[C@@](C)(O)C1CC[C@]2(O)C3=CC(=O)C4CC(O)C(O)C[C@]4(C)C3CC[C@]12C` (stereo not given in full): the max response worked out at 0.37%.

As for `C=C(C)C1CC=C(CO)CC1` (stereo not given), the max response was 1.38%.

Regarding `CC1CCC2(OC1)OC1CC3C4CC[C@@H]5CC(O)CC[C@@]5(C)C4CC(=O)[C@]3(C)C1C2C` (stereo not given in full), the max response stood at 13.1%.

In the case of `CC(=O)NC1C(O)C[C@@](O)(C(=O)O)OC1[C@@H](O)C(O)CO` (stereo not given in full), the max response was determined as 18.3%.

For the molecule `O=C(Cc1ccccc1)NO`, the max response was 5.58%.

In the case of `CCC(C(N)=O)c1ccccc1` (stereo not given), the max response is 21.9%.

Regarding `CC1=C2C(O)C(=O)OC3CC4C(C)(C)C(=O)C=C[C@]4(C)C(CC1)[C@@]23C` (stereo not given in full), the max response was determined as 24.5%.

In the case of `O=C(O)c1cc2cc(Cl)ccc2[nH]1`, the max response stood at 25.3%.

`CC(C)CC(N)C(=O)NC(C)C(=O)O` (stereo not given): the max response came to 21.6%.

As to `NCC1CCCCC1CC(=O)O` (stereo not given), the max response is 26.7%.
